# ± gives the standard deviation of the averaged measurements. Over roughly 25,000 sequences, “ln(normalized median fluorescence intensity)” has its median near 8.6; the highest 2% begin near 10. Shown is part of a subset that was picked to be rich in the highest values.
# System: PfAP2-EXP AP2 domain (GST-tagged)
# Assay: gcPBM binding intensity (ln(normalized median fluorescence intensity)); higher = stronger DNA binding
# Procedure, shortened: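 GST-fused DNA-binding domains of P. falciparum, expressed in E. coli, were applied at about 25 μg on average for 1 h to an Agilent 4 × 180k array of primer-extended double-stranded 36-bp intergenic genomic probes and negative controls. Binding intensity is the highest Masliner-normalised natural-log median intensity across replicate spots of either probe orientation, measured with Alexa488 anti-GST antibody and a 488 nm scan.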
row,Sequence,gcPBM binding intensity (ln)
1,AAAATAATATTTAATACACACATAATTATAATATAA [CACACA_site782],8.48 ± 0.32
2,TACAGATATTATTGCACACATATAAAATACCCCCAA [CACACA_site6014],9.53 ± 0.33
3,TTTTTAAAAATAACAGAAAAGAATTACAGATTTTTT [XGTACX_negctrl_site472],8.34 ± 0.41
4,AAAGAAAGTACCTTCACACATATAAGAATATAATAT [CACACA_site5214],8.6 ± 0.52
5,AATGTGATAATATACACACACGCATATATATATATA [CACACA_site323],10.2 ± 0.2
6,TTTATATAGAAACACACACACAAAAAAAAAAAAAAA [CACACA_site2646],8.24 ± 0.52
7,AAAGGAAAAGTTGACTGTACATAAGTAAAAAATAAT [XGTACX_site788],9.15 ± 0.42
8,AAAAAAAAAATTGAAAGTACACAAATGGGGTATTAT [XGTACX_site3960],8.75 ± 0.35
9,TGTAGATAAAATAAACGTACGTATTGATTTTTTTCA [XGTACX_site1610],8.26 ± 0.41
10,AAAAAAAAAAAAAATACACACATATATAAATAAATA [CACACA_site6459],8.31 ± 0.45
11,AAAAAAAAATGAAAAGAAAAAAAAAGAAAAAAGGGA [CACACA_negctrl_site287],8.61 ± 0.67
12,AATGACAACCTTGTCACACATATATATATATATATA [CACACA_site5977],10.2 ± 0.4
13,TAGATAGATTAAAATACATGCATATTATTAAAAAAT [TGCATGCA_site739],8.84 ± 0.13
14,TAAAATTTTTTTGTTTGTACATATATATATATAATA [XGTACX_site5609],8.72 ± 0.52
15,TAATTTTTTAAACACACACACATATATATATATATA [CACACA_site4230],10.2 ± 0.3
16,ATTATTTAGAAATGAGCACACAAAAAGAAGAATTTT [CACACA_site7913],8.65 ± 0.52
17,AAAGTAAAAGAAAGCACACACACATGGATTTATGTA [CACACA_site5997],8.53 ± 0.49
18,AAAAAAAAAAAAGAAACACACACATATATATATATA [CACACA_site8525],10.1 ± 0.31
19,GTAAGAAACGGACACACACACATATATATATATATA [CACACA_site4593],10.2 ± 0.23
20,TAAATTTAGAAACACACACACATATATATATATATA [CACACA_site847],10.3 ± 0.4
21,TTTTTTTTTTTTTTTTGTACATATACATATATATAT [XGTACX_site1981],9.3 ± 0.11
22,TTTTAATTAAAACACACACACACATATATATATATA [CACACA_site2291],10.2 ± 0.23
23,GAAGACAATTATATGTGTACATATATATACATATAT [XGTACX_site4630],8.44 ± 0.25
24,AATACAATATAAAGGTGTACATATATATATATATAT [XGTACX_site68],10.1 ± 0.48
25,TATATATATATATATACATGCATACAATTTTATGAG [TGCATGCA_site466],10.2 ± 0.29

row,Sequence,gcPBM binding intensity (ln)
1,AAAAAAATATAAATACGTACATATATATATATATAT [XGTACX_site432],10.2 ± 0.46
2,CACTAAACATATACACGTACATGCAACGGATTTTTT [XGTACX_site461],8.74 ± 0.3
3,TAATTTTTTTTAATAACACACATATAAATATAAATA [CACACA_site6521],8.17 ± 0.45
4,TATTACATTATATAAACATGCAAAACTATATATTAT [TGCATGCA_site601],8.63 ± 0.45
5,AATTATGGGGAAAAGACACACATATATATATATATA [CACACA_site2589],10.3 ± 0.31
6,TATGTATATTTTAATTGTACGTGTATGGTTGTAAAT [XGTACX_site8738],8.79 ± 0.38
7,TTTCTTATATTATATAAATATATAGATGTTAATGGT [CACACA_negctrl_site706],8.38 ± 0.47
8,AAATCGAACAAATTATGTACTAAAAAAAAAATTTAT [XGTACX_site6399],8.39 ± 0.4
9,AAAAAAAAAAAGCACACACACATATGCGTATATATA [CACACA_site954],8.49 ± 0.57
10,TATTTTTATTTTTAAACCATATATATATATATATAT [CACACA_negctrl_site1560],10.3 ± 0.23
11,TTATATGCATAAAAACGTACAAAAATGTATTCATGT [XGTACX_site2215],8.71 ± 0.38
12,TTATAATTTAATAAATGTACATAAATAATATACATA [XGTACX_site7271],8.26 ± 0.18
13,GTTATTTATAGACACACACACATGCATGCACATATA [CACACA_site6204],10.2 ± 0.39
14,GAAATGTGATAATATACACACACGCATATATATATA [CACACA_site4332],9.86 ± 0.3
15,TTTTTTTATTAATGTAGTACAATATAATGTTATATT [XGTACX_site2295],8.54 ± 0.29
16,AATATAACTTAGAATTGTACATAAAAAAAAATATAT [XGTACX_site3313],8.68 ± 0.35
17,TATATTTACTTATGAAGTACATATATATATATATAT [XGTACX_site5069],10.3 ± 0.21
18,TTATATCTTATAAAATGTACATAAAATATATAATAT [XGTACX_site7647],8.52 ± 0.26
19,TATATATATAAGATTGTGCACATTAAAATGATAGAA [GTGCAC_site9621],9.265 ± 0.049
20,AAAAAAAATACATACACACACACACCCACATATATA [CACACA_site3561],8.75 ± 0.65
21,TTTTCTACATCTTGTTGTACGAAAAATAAAAAAAAT [XGTACX_site4620],8.72 ± 0.47
22,ATTCATATATTTATTGCATGCAAAGTAAAATAAATA [TGCATGCA_site307],10.23 ± 0.099
23,GTAATATATACAAAATGTACAAAACAATAACATGAT [XGTACX_site8575],8.8 ± 0.39
24,GTAATACCCAAACACACACACATACCCATATATATA [CACACA_site5510],8.88 ± 0.52
25,ATATATATATATATATGTACATATACACATGTGTGC [XGTACX_site168],10.1 ± 0.33
